Laboratory results reported in PubChem BioAssay (NCI).
About 79,000 compounds went through this panel and 15% of them were active in at least one assay; those are over-represented in the sample as a whole. The source made the active and inactive calls. Cut-off read from the data, not from the text of the source: active = growth inhibition above about 70%; inactive = the rest.

Legend:
[1] = NCI Yeast Anticancer Drug Screen. Data for the rad52 strain (AID 147);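 note: 0% = growth of vehicle-treated control cultures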; conditions: S. cerevisiae rad52 mutant growth inhibition, active compounds read high
Summary of the method: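 Genetically altered yeast (DNA damage repair defect) treated with compound; inhibition calculated relative to vehicle.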

[2] = NCI Yeast Anticancer Drug Screen. Data for the wt1 strain (AID 149);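 note: 0% = growth of vehicle-treated wt1 cultures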; conditions: S. cerevisiae wt1 strain (SPY 50644) growth inhibition, active compounds read high
Summary of the method: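 wt1 yeast, compound-treated; % growth inhibition vs vehicle control.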

[3] = NCI Yeast Anticancer Drug Screen. Data for the rad50EPP+ strain (AID 151);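 note: 0% = growth of vehicle-treated control cultures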; conditions: S. cerevisiae rad50 mutant strain, active compounds read high
Summary of the method: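 Strain rad50EPP+; compound exposure; % growth inhibition vs vehicle.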

[4] = NCI Yeast Anticancer Drug Screen. Data for the mgt1 strain (AID 153); conditions: S. cerevisiae mgt1 mutant growth inhibition, active compounds read high
Summary of the method: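 Read-out: yeast growth inhibition vs vehicle control. Strain mgt1, drawn from a panel altered in DNA damage repair or cell cycle control.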

[5] = NCI Yeast Anticancer Drug Screen. Data for the rad50 strain (AID 155);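 note: 0% = growth of vehicle-only cultures of the same strain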; conditions: S. cerevisiae rad50 strain growth inhibition, active compounds read high
Summary of the method: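 Genetically altered yeast (DNA repair pathway); compound treatment; growth inhibition vs vehicle ctrl.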

[6] = NCI Yeast Anticancer Drug Screen. Data for the mec2-1 strain (AID 157); conditions: S. cerevisiae mec2-1 strain, active compounds read high
Summary of the method: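 Cells of the genetically defined mec2-1 yeast strain are incubated with test compound. Inhibition of growth is calculated against vehicle-treated controls.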

[7] = NCI Yeast Anticancer Drug Screen. Data for the rad14 strain (AID 159);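 note: 0% = growth of vehicle-treated control cultures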; conditions: S. cerevisiae rad14 strain growth inhibition, active compounds read high
Summary of the method: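 Test compounds were applied to a repair-deficient yeast strain. Its growth was then compared with that of cultures given vehicle alone, and inhibition was expressed relative to those controls.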

[8] = NCI Yeast Anticancer Drug Screen. Data for the sgs1 mgt1 strain (AID 161);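 note: 0% = growth of cultures given vehicle only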; conditions: S. cerevisiae sgs1 mgt1 strain, active compounds read high
Summary of the method: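 Inhibition of yeast growth, normalised to vehicle-treated controls, is reported for a strain bearing genetic alterations in DNA damage repair.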

[9] = NCI Yeast Anticancer Drug Screen. Data for the CLN2oe strain (AID 163);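 note: 0% = growth of vehicle-only control cultures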; conditions: S. cerevisiae CLN2oe strain, active compounds read high
Summary of the method: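 Strain altered in cell-cycle control, incubated with compound; growth compared to solvent-treated controls.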

[10] = NCI Yeast Anticancer Drug Screen. Data for the cln2 rad14 strain (AID 165);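 note: 0% = growth equal to vehicle treated cultures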; conditions: S. cerevisiae cln2 rad14 strain, active compounds read high
Summary of the method: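 The screen exposed genetically defined yeast (cln2 rad14) to test compounds and scored growth inhibition relative to vehicle-treated controls.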

[11] = NCI Yeast Anticancer Drug Screen. Data for the bub3 strain (AID 167); conditions: S. cerevisiae bub3 mutant strain, active compounds read high
Summary of the method: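 Yeast carrying a defined mutation is treated with each compound, and growth is compared with that of vehicle-exposed cells to give inhibition.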

[12] = NCI Yeast Anticancer Drug Screen. Data for the wt2 strain (AID 169);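 note: 0% = growth of vehicle-treated yeast cultures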; conditions: S. cerevisiae wt2 strain growth inhibition, active compounds read high
Summary of the method: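 Steps: yeast strain treated with compound; growth recorded; inhibition calculated relative to cultures given vehicle alone.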

[13] = NCI Yeast Anticancer Drug Screen. Data for the mlh1 strain (AID 171);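 note: 0% = growth of vehicle-treated control cultures of the same strain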; conditions: S. cerevisiae mlh1 strain growth inhibition, active compounds read high
Summary of the method: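 Yeast screen: mutant strain plus compound, growth scored against vehicle control wells.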

[14] = NCI Yeast Anticancer Drug Screen. Data for the sgs1 strain (AID 173);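 note: 0% = growth of vehicle-only control cultures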; conditions: S. cerevisiae sgs1 mutant, active compounds read high
Summary of the method: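 Inhibition of yeast growth served as the measure. The mutant strain was treated with each compound, and growth was normalised to cultures receiving vehicle alone.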

[15] = NCI Yeast Anticancer Drug Screen. Data for the mlh1 rad18 strain (AID 175); conditions: S. cerevisiae mlh1 rad18 strain growth inhibition, active compounds read high
Summary of the method: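 Compound-treated yeast growth, normalised to vehicle controls. Strain bears defined DNA repair mutations.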

[16] = NCI Yeast Anticancer Drug Screen. Data for the rad18 strain (AID 177); conditions: S. cerevisiae rad18 mutant growth inhibition, active compounds read high
Summary of the method: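 Inhibition values reflect reduced yeast growth compared with vehicle-treated controls, using a strain engineered with a DNA damage repair defect.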

[17] = at 5.0 µM (retest, dose inferred, filed as 0.5)
[18] = at 50.0 µM (retest, dose inferred, filed as 5.0)

Measured: growth inhibition

OCC(Cn1cncn1)(c1ccc(F)cc1F)n1cncn1 (stereo unspecified)
inactive: [1]; at 1.2 µM 35% | [1]; at 3.7 µM 57% | [1]; at 11.0 µM 63% | [1]; at 33.0 µM 66% | [1]; at 100.0 µM 65% | [2]; at 1.2 µM 13% | [2]; at 3.7 µM 40% | [2]; at 11.0 µM 45% | [2]; at 33.0 µM 43% | [2]; at 100.0 µM 42% | [3]; at 1.2 µM 2% | [3]; at 3.7 µM 28% | [4]; at 1.2 µM 33% | [4]; at 3.7 µM 62% | [4]; at 11.0 µM 65% | [4]; at 33.0 µM 66% | [4]; at 100.0 µM 65% | [5]; at 1.2 µM 34% | [5]; at 3.7 µM 54% | [5]; [17] 55% | [5]; at 11.0 µM 59% | [5]; at 33.0 µM 59% | [5]; at 50.0 µM 61.8% | [5]; at 100.0 µM 60% | [6]; at 1.2 µM 27% | [6]; at 3.7 µM 45% | [6]; [17] 41% | [6]; at 11.0 µM 53% | [6]; at 33.0 µM 53% | [6]; [18] 61% | [6]; at 50.0 µM 44.2% | [6]; at 100.0 µM 52% | [7]; at 1.2 µM 57% | [8]; [17] 67% | [8]; at 50.0 µM 68.2% | [9]; at 1.2 µM 29% | [9]; at 3.7 µM 51% | [9]; at 11.0 µM 62% | [9]; at 33.0 µM 65% | [9]; at 100.0 µM 68% | [10]; [17] 22% | [10]; at 50.0 µM 63% | [11]; at 1.2 µM 27% | [11]; at 3.7 µM 54% | [11]; [17] 14% | [11]; at 11.0 µM 69% | [11]; at 33.0 µM 69% | [11]; at 100.0 µM 66% | [12]; at 1.2 µM 31% | [12]; at 3.7 µM 57% | [12]; at 11.0 µM 64% | [12]; at 33.0 µM 61% | [12]; at 100.0 µM 57% | [13]; at 1.2 µM 22% | [13]; at 3.7 µM 47% | [13]; at 11.0 µM 53% | [13]; at 33.0 µM 53% | [13]; at 100.0 µM 50% | [14]; at 1.2 µM 48% | [14]; at 3.7 µM 67% | [15]; [17] 31% | [15]; at 50.0 µM 57.5% | [16]; at 1.2 µM 41% | [16]; at 3.7 µM 60% | [16]; at 11.0 µM 67% | [16]; at 33.0 µM 65% | [16]; at 100.0 µM 65%
active: [3]; at 11.0 µM 86% | [3]; at 33.0 µM 92% | [3]; at 100.0 µM 94% | [5]; [18] 77% | [7]; at 3.7 µM 74% | [7]; at 11.0 µM 83% | [7]; at 33.0 µM 76% | [7]; at 100.0 µM 74% | [8]; [18] 78% | [10]; [18] 81% | [11]; [18] 84% | [11]; at 50.0 µM 71% | [14]; at 11.0 µM 72% | [14]; at 33.0 µM 72% | [14]; at 100.0 µM 70% | [15]; [18] 86%

CN(Cc1cnc2nc(N)nc(N)c2n1)c1ccc(C(=O)N[C@@H](CCC(=O)O)C(=O)O)cc1
inactive: [1]; at 1.2 µM -2% | [1]; at 3.7 µM -1% | [1]; at 11.0 µM 8% | [1]; at 33.0 µM 41% | [2]; at 1.2 µM -1% | [2]; at 3.7 µM -3% | [2]; at 11.0 µM -3% | [2]; at 33.0 µM 6% | [2]; at 100.0 µM 24% | [3]; at 1.2 µM -2% | [3]; at 3.7 µM -4% | [3]; at 11.0 µM -5% | [3]; at 33.0 µM 1% | [3]; at 100.0 µM 21% | [4]; at 1.2 µM -1% | [4]; at 3.7 µM -3% | [4]; at 11.0 µM -4% | [4]; at 33.0 µM 1% | [4]; at 100.0 µM 28% | [5]; at 1.2 µM -2% | [5]; at 3.7 µM 1% | [5]; [17] -2% | [5]; at 11.0 µM 6% | [5]; at 33.0 µM 38% | [6]; at 1.2 µM 1% | [6]; at 3.7 µM 2% | [6]; [17] 14% | [6]; at 11.0 µM 17% | [7]; at 1.2 µM -1% | [7]; at 3.7 µM -5% | [7]; at 11.0 µM -7% | [7]; at 33.0 µM 14% | [8]; [17] -3% | [8]; [18] 64% | [9]; at 1.2 µM 0% | [9]; at 3.7 µM 0% | [9]; at 11.0 µM -7% | [9]; at 33.0 µM -16% | [9]; at 100.0 µM 20% | [10]; [17] -1% | [10]; [18] 22% | [10]; at 50.0 µM -6.4% | [11]; at 1.2 µM 2% | [11]; at 3.7 µM -1% | [11]; [17] -7% | [11]; at 11.0 µM -7% | [11]; at 33.0 µM -4% | [11]; [18] 63% | [11]; at 100.0 µM 40% | [12]; at 1.2 µM -3% | [12]; at 3.7 µM -4% | [12]; at 11.0 µM -4% | [12]; at 33.0 µM 12% | [12]; at 100.0 µM 47% | [13]; at 1.2 µM -1% | [13]; at 3.7 µM -4% | [13]; at 11.0 µM -5% | [13]; at 33.0 µM 7% | [13]; at 100.0 µM 35% | [14]; at 1.2 µM -2% | [14]; at 3.7 µM -3% | [14]; at 11.0 µM 3% | [14]; at 33.0 µM 27% | [14]; at 100.0 µM 63% | [15]; [17] -2% | [15]; [18] 58% | [16]; at 1.2 µM -2% | [16]; at 3.7 µM 0% | [16]; at 11.0 µM 4% | [16]; at 33.0 µM 30%
active: [1]; at 100.0 µM 85% | [5]; [18] 82% | [5]; at 50.0 µM 88.6% | [5]; at 100.0 µM 85% | [6]; at 33.0 µM 88% | [6]; [18] 94% | [6]; at 50.0 µM 97.9% | [6]; at 100.0 µM 96% | [7]; at 100.0 µM 72% | [8]; at 50.0 µM 82.5% | [11]; at 50.0 µM 90.5% | [15]; at 50.0 µM 87.8% | [16]; at 100.0 µM 80%
